# Measured values as given in PubChem BioAssay (NCATS).
# Inconclusive results are not listed. A number with no mark means an inactive call. Activity calls are given as the source filed them. Calls follow the shape of the dose curve; as a rule, active = well fitted cell-killing curve with a large enough effect; inconclusive = small, poorly fitted or top-dose-only effect, or effect the other way; inactive = flat fitted curve, though single readings scatter.
# System: Tov112D
# Experiment: Primary qHTS to identify gynecologic anti-cancer compounds using libraries of approved drugs and bioactive compounds (AID 1345084); also: nearly all actives have a fitted effect of over 55% in size
# Details: Gynecologic cancer cell panel viability, ATPlite luminescence, 48 h; series mostly up to 57.5 µM; activity change, negative = cytotoxicity: at the top concentration
# Summary of the method: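 Measured: luminescence after ATPlite addition (15 min, RT). Exposure: 48 h, 37 C, 5% CO2.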
# % is scaled to controls: 0 for no effect and ±100 for the full control effect; potency is read from the fitted curve at half-maximal effect.
Structure (SMILES),"activity change, negative = cytotoxicity",Potency
COc1cc(OC)c2c(=O)[nH]c(-c3cc(C)c(OCCO)c(C)c3)nc2c1,-16.3%,–
COc1ccc(C2=NC(c3ccc(Cl)cc3)C(c3ccc(Cl)cc3)N2C(=O)N2CCNC(=O)C2)c(OC(C)C)c1 (centres undefined),1.23%,–
CCn1c(=O)c(-c2ccc(-c3cncs3)cc2Cl)cc2cnc(Nc3ccc(N4CCN(C)CC4)cc3)nc21,-0.988%,–
COC(=O)c1ccc2c(c1)[nH]c1ncnc(NCCCN3CCCCC3)c12,-7.35%,–
CN1CCN(c2ccc(Nc3cc(-c4cccc(-n5ccc6cc(C7CC7)cc(F)c6c5=O)c4CO)cn(C)c3=O)nc2)CC1,-1.76%,–
O=c1nc(-c2ccccn2)sc2ccccc12,0.155%,–
CNc1nc(Nc2ccc(C(=O)N3CCOCC3)cc2OC)nc2[nH]cc(Cl)c12,-16.5%,–
Cn1cc(-c2ccc3c(c2)CCN3C(=O)Cc2cccc(C(F)(F)F)c2)c2c(N)ncnc21,-5.72%,–
C=C1CCC2[C@](C)(CCC[C@@]2(C)C=O)[C@H]1CC/C(C)=C/CO (some centres undefined),-2.58%,–
CC1(CO)CC(O)[C@]2(C(=O)O)CCC34CC3(C=CC3[C@]5(C)C(CC[C@]34C)C(C)(CO)[C@@H](O)[C@H](O)[C@@H]5O)C2C1 (some centres undefined),2.15% [at 25.3 µM],–
C/C=C(/C)C(=O)O[C@@H]1C[C@@H](OC(=O)CC(C)C)C2(C)C3C(=O)C=C(C)C2C3C1(C)C (some centres undefined),-7.56% [at 25.3 µM],–
O=C(NCCCN1CCOCC1)c1cnn2c(-c3ccccc3)cc(-c3ccccc3)nc12,-24.2%,–
Cc1cc(OCCCS(C)(=O)=O)cc(C)c1-c1cccc(COc2ccc3c(c2)OCC3CC(=O)O)c1 (centres undefined),0.556%,–
CC1=C(C(=O)OC2CCCCC2)C(c2ccc([N+](=O)[O-])cc2)C2=C(CC(C)(C)CC2=O)N1 (centres undefined),-28.6%,–
CC1(C)CC[C@]2(C(=O)O[C@@H]3O[C@H](CO)[C@@H](O)[C@H](O)[C@H]3O)CC[C@]3(C)C(=CCC4[C@@]5(C)CC[C@H](O[C@@H]6O[C@H](C(=O)O)[C@H](O)[C@H](O)[C@H]6O)C(C)(C)C5CC[C@]43C)[C@@H]2C1 (some centres undefined),21.6% [at 25.3 µM],–
CCN1CCN(Cc2ccc(C(=O)Nc3ccc(C)c(Oc4ccc5c(c4)CC(=O)N5)c3)cc2C(F)(F)F)CC1,10.5%,–
CC(=O)c1c(C)cc2cccc(O)c2c1O[C@@H]1O[C@H](CO)[C@@H](O)[C@H](O)[C@H]1O,0.954% [at 38.5 µM],–
O=C(Nc1ccc(N(Cc2ccsc2)C(=O)Cn2nnc3ccccc32)cc1)C1CC1,3.72%,–
COc1ccc(CCc2nc3cc(-c4c(C)noc4C)ccc3n2CC(C)N2CCOCC2)cc1Cl (centres undefined),-1.76%,–
CNc1cccc(CCOc2ccc3c(c2)CN(CC(F)(F)F)C(=O)[C@H](CC(=O)O)C3)n1,-15.3%,–

Structure (SMILES),"activity change, negative = cytotoxicity",Potency
CC(C)(O)c1ccn2c(-c3ccc(F)c(-c4ccc(F)cc4C#N)c3)cnc2c1F,0.0618%,–
Cc1[nH]c2ccccc2c1CCNCc1ccc(/C=C/C(=O)NO)cc1,–,0.316 µM (active)
C[C@@H]1O[C@@H](O[C@H]2[C@@H]3C=CO[C@@H](O[C@@H]4O[C@H](CO)[C@@H](O)[C@H](O)[C@H]4O)[C@@H]3[C@@]3(CO)O[C@@H]23)[C@H](O)[C@H](OC(=O)/C=C/c2ccccc2)[C@H]1O,0.377% [at 25.3 µM],–
C=C1C(=O)OC[C@@H]1C/C=C(\C)CC1CC(C)C(=O)O1 (some centres undefined),-8.82%,–
COc1ccc(S(=O)(=O)n2cnc3cc(C)c(C)cc32)cc1,-39.8%,–
C[C@@H]1O[C@@H](O[C@H]2CC[C@@]3(C)C(CC[C@]4(C)C3CC=C3[C@@H]5CC(C)(C)CC[C@]5(C(=O)O[C@@H]5O[C@H](CO)[C@@H](O)[C@H](O)[C@H]5O)CC[C@]34C)[C@]2(C)CO)[C@H](O)[C@H](O[C@@H]2O[C@H](CO)[C@@H](O)[C@H](O)[C@H]2O)[C@H]1O (some centres undefined),1.58% [at 11.6 µM],–
CCCOc1ccc(S(=O)(=O)N2CCN(CCO)CC2)cc1-c1nc2c(CCC)cn(CC)c2c(=O)[nH]1,18.7%,–
COc1ccc(CCCN2CCC(COC(c3ccccc3)c3ccccc3)CC2)cc1,-2.24%,–
CCNc1nc(Nc2cc(F)c(C(=O)N3CCOCC3)cc2OC)ncc1C(F)(F)F,-0.396%,–
CC(=O)O[C@@H]1[C@@H](OC(C)=O)[C@H](C)O[C@@H](O[C@H]2[C@@H]3C=CO[C@@H](O[C@@H]4O[C@H](CO)[C@@H](O)[C@H](O)[C@H]4O)[C@@H]3[C@@]3(CO)O[C@@H]23)[C@@H]1OC(=O)/C=C/c1ccccc1,-6.15% [at 25.3 µM],–
OC(c1ccc(-c2ccc(CN3CCN(Cc4ccncc4)CC3)cc2)c(F)c1)(C(F)(F)F)C(F)(F)F,-4.42%,–
O=C(Nc1ccccc1)N1CCN(c2nc(-c3ccccc3)ns2)CC1,-6.81%,–
Cc1cc(N2CCOCC2)ccc1Nc1nc(NC2CCCCC2)c2[nH]cnc2n1,-0.624%,–
O=C(O)CCc1nccc2c1[nH]c1ccccc12,-1%,–
O=c1[nH]c2ccc(C#CCN3CCC(Cc4ccccc4)CC3)cc2[nH]1,-10.4%,–
COC1=CC(=O)O/C1=C(/OC)[C@@H]1O[C@H]1c1ccccc1,7.15%,–
O=C(Nc1ccc(-c2ccnc(Nc3ccc(N4CCOCC4)cc3)n2)cc1)C1CCCN1 (centres undefined),2.65%,–
CCCCC1CCN(CCCN2C(=O)CCc3ccccc32)CC1,-19.5%,–
O=C(NCc1cccs1)c1cc2nc(-c3ccco3)cc(C(F)(F)Cl)n2n1,5.85%,–
